Rows were chosen to be rich in hits. Some 21% of all compounds tested hit in one or more screens of this group.
CYP2C19 act – human CYP2C19 activators, primary screen, biochemical, luminescence. Cytochrome P450 2C19 (Homo sapiens), P33261. recombinant CYP2C19, luciferin-H EGE luminescence; stronger effect = higher value; 0 = fully inhibited enzyme, 1 = untreated enzyme. activation factor at 5 µM. 96,000 tested, under 10 active. AID 1025, 2008;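 active = activation factor of at least 2 at 5 µM in the primary screen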;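 also: 0 = wells with 2.5 mM tranylcypromine and 1 = vehicle-only wells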
Target sequence (P33261 whole entry, looked up): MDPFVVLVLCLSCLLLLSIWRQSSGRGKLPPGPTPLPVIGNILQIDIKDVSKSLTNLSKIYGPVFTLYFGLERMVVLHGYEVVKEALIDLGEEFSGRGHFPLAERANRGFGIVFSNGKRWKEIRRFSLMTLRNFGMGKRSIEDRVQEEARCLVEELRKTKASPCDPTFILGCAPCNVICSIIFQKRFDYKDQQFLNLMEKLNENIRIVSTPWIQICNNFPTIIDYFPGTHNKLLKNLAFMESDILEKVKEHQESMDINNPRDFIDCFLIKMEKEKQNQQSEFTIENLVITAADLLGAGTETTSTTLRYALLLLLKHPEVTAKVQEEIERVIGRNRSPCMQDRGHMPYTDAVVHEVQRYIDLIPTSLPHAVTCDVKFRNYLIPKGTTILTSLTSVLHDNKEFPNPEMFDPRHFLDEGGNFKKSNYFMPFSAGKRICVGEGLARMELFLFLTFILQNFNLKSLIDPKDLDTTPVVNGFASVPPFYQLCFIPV
MRP-1 activ – H69AR viability gain despite doxorubicin, primary screen, MRP-1 activator project, H69AR cells, CellTiter-Glo; viability rescue; viability increase, % at 10 µM; actives 0.61% (n = 140,000); AID 799, 2007;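 active = viability gain under doxorubicin at or above a set limit, the compound median plus 3 SD, cut at about 4.7% in these data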;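 also: MRP-1 overexpressing cells given doxorubicin 25 µM after compound pretreatment; 18-22 h compound pretreatment then 72 h with doxorubicin before readout; 0% = doxorubicin-only wells and 100% = vehicle-treated cells without doxorubicin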
MRP reversal – reversal of MRP1-mediated doxorubicin resistance, primary screen, H69AR cells, doxorubicin co-treatment. H69AR cells + 2 uM doxorubicin, CellTiter-Glo, 72 h. differential viability (reversal), % at 10 µM. actives 0.04% (n = 85,000). AID 602, 2007;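 active = viability drop by adding the cancer drug above about 55%, with treated viability meeting a 40% cutoff, limit read from the data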;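 also: viability without doxorubicin minus viability with 2 µM doxorubicin for each compound; larger differential means the compound sensitizes cells more to doxorubicin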
CYP2C9 activ – human CYP2C9 activators, primary screen, biochemical, luminescence; Cytochrome P450 2C9 (Homo sapiens), P11712; recombinant CYP2C9, luciferin-H conversion; stronger effect = higher value; factor 1 = untreated enzyme, 0 = blocked; activation factor at 5 µM; actives 1.4% (n = 96,000); AID 1024, 2008;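 active = activation factor of 2 or more for CYP2C9 at a 5 µM dose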;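 also: 0 = sulfaphenazole-blocked wells and 1 = vehicle-only wells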
CYP2C9 inh – blockers of cytochrome P450 2C9 activity – biochemical, luminescence, ADME assay, primary screen. actives 20% (n = 96,000). CYP2C9 Supersomes, luciferin-H conversion. P11712. inhibition, % at 5 µM;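 active = blocking of liver enzyme CYP2C9 beyond about 50% at 5 µM, limit read from the data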
CYP2C19 inhib – blockers of cytochrome P450 2C19 activity – biochemical, luminescence, ADME assay, primary screen | P33261 | CYP2C19 Supersomes, luciferin-H EGE luminescence, 30 min | inhibition, % at 5 µM | actives 21% (n = 96,000) | AID 778, 2007;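 active = CYP2C19 inhibition above a set limit at 5 µM in the primary screen, cut at about 50% in these data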;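 also: plate controls were negative control wells for no effect and 2.5 mM tranylcypromine positive control for full effect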
Active calls of the source: *.

How did CCOc1ccc(-n2c(N)c(-c3nc4ccccc4n3C)c3nc4ccccc4nc32)cc1 do in these assays?
MRP-1 activ: -3

How did CC(=O)Nc1cccc(NC(=O)CCc2ccccc2)c1 do in these assays?
CYP2C19 act: 0.9; MRP-1 activ: -2; MRP reversal: 15; CYP2C9 activ: 0.9; CYP2C9 inh: 10; CYP2C19 inhib: 7

What do the screens show for `NC(=O)c1c(NC(=O)CSc2nc3c(c(C(F)(F)F)n2)CCc2ccccc2-3)sc2c1CCCC2`?
CYP2C19 act: 0.8; MRP-1 activ: -2; CYP2C9 activ: 0.6; CYP2C9 inh: 41; CYP2C19 inhib: 15

What do the screens show for `C=CCn1c(Cc2cccs2)nnc1SCC(=O)c1ccc(F)cc1`?
CYP2C19 act: 0.1; MRP-1 activ: -1; MRP reversal: -5; CYP2C9 activ: 0.4; CYP2C9 inh: 56*; CYP2C19 inhib: 93*

Results for NNC(=O)c1ccc([N+](=O)[O-])c(CS(=O)(=O)c2ccc(Cl)cc2)c1 ?
CYP2C19 act: 0.3; MRP-1 activ: 0; CYP2C9 activ: 0.7; CYP2C9 inh: 33; CYP2C19 inhib: 75*

How did CC(=O)N1CCN=C1SCc1ccc(Br)cc1 do in these assays?
CYP2C19 act: 0.5; MRP-1 activ: 9.4*; MRP reversal: 10; CYP2C9 activ: 0.4; CYP2C9 inh: 62*; CYP2C19 inhib: 54*

How did Cc1cc2n(n1)C(c1ccc3c(c1)OCO3)Nc1c(C)cccc1-2 (stereo not given) do in these assays?
CYP2C19 act: 0; MRP-1 activ: 2; MRP reversal: 9; CYP2C9 activ: 0.1; CYP2C9 inh: 92*; CYP2C19 inhib: 98*

How did N#CCCn1ncn(-c2ccccc2)c1=S do in these assays?
CYP2C19 act: 1; MRP-1 activ: -1; MRP reversal: -2; CYP2C9 activ: 0.8; CYP2C9 inh: 16; CYP2C19 inhib: 2

Results for Cc1csc(/C(=N\O)c2csc(C)n2)n1 ?
CYP2C19 act: 1.1; MRP-1 activ: -4; MRP reversal: 3; CYP2C9 activ: 1; CYP2C9 inh: 0; CYP2C19 inhib: -6

What do the screens show for `COCCn1c(-c2cc(OC)c(OC)c(OC)c2)nc2oc3ccccc3c(=O)c2c1=O`?
CYP2C19 act: 1.1; MRP reversal: -4; CYP2C9 activ: 1.2; CYP2C9 inh: -25; CYP2C19 inhib: -15

How did CCOC(=O)c1c(-c2ccc(C)o2)csc1NC(=O)CSc1ncn[nH]1 do in these assays?
CYP2C19 act: 0.4; MRP-1 activ: 6.8*; MRP reversal: 3; CYP2C9 activ: 0.1; CYP2C9 inh: 85*; CYP2C19 inhib: 61*

Results for CC(C)CNC(=O)c1ccc(Cl)c(Cl)c1 ?
CYP2C19 act: 0.7; MRP-1 activ: 2; MRP reversal: 13; CYP2C9 activ: 0.9; CYP2C9 inh: 9; CYP2C19 inhib: 32

What do the screens show for `CCn1c(SCC(=O)N2CCc3ccccc32)nnc1-c1ccco1`?
CYP2C19 act: 0.5; MRP-1 activ: -2; CYP2C9 activ: 0.7; CYP2C9 inh: 33; CYP2C19 inhib: 51*

Results for C/C=C/c1ccc(OCCCN2C(=O)NC(C)(C)C2=O)c(OC)c1 ?
CYP2C19 act: 0.7; MRP-1 activ: -1; MRP reversal: 4; CYP2C9 activ: 0.8; CYP2C9 inh: 20; CYP2C19 inhib: 29

Results for COC(=O)c1ccccc1S(=O)(=O)N(CCCO)Cc1cc2c(C)ccc(C)c2[nH]c1=O ?
CYP2C19 act: 0.5; MRP-1 activ: -4; MRP reversal: 4; CYP2C9 activ: 0.2; CYP2C9 inh: 84*; CYP2C19 inhib: 54*

Results for CC(C)OC(=O)C1C2C=CC3(CN(Cc4cccs4)C(=O)C13)O2 (stereo not given) ?
CYP2C19 act: 0.8; MRP-1 activ: 1; MRP reversal: 3; CYP2C9 activ: 0.9; CYP2C9 inh: 8; CYP2C19 inhib: 25

How did CCOCCCNc1ncc2c(n1)CC(c1ccc(C)cc1)CC2=O (stereo not given) do in these assays?
CYP2C19 act: 0.6; MRP-1 activ: 1; MRP reversal: -5; CYP2C9 activ: 0.4; CYP2C9 inh: 59*; CYP2C19 inhib: 41

What do the screens show for `COC(=O)c1cc2oc3ccccc3c2n1CC(=O)N1CCCc2ccccc21`?
CYP2C19 act: 0.7; MRP-1 activ: -3; MRP reversal: 12; CYP2C9 activ: 0.8; CYP2C9 inh: 22; CYP2C19 inhib: 34

What do the screens show for `COc1ccc(/C(O)=C2\C(=O)C(=O)N(Cc3ccco3)C2c2cc(OC)ccc2OC)cc1` (stereo not given)?
MRP-1 activ: -1; MRP reversal: -12

How did N#CCSc1nc(Nc2ccc3c(c2)OCO3)c2ccccc2n1 do in these assays?
CYP2C19 act: 0.8; MRP-1 activ: 0; MRP reversal: -25; CYP2C9 activ: 0.2; CYP2C9 inh: 80*; CYP2C19 inhib: 19

What do the screens show for `CCN(CCCNC(=O)CN(C)S(=O)(=O)c1ccc2c(c1)CCC(=O)N2)c1cccc(C)c1`?
CYP2C19 act: 0.8; MRP-1 activ: -4; MRP reversal: 11; CYP2C9 activ: 0.4; CYP2C9 inh: 64*; CYP2C19 inhib: 16

What do the screens show for `Cc1cc(C)nc(SCC(=O)c2ccc3c(c2)OCCO3)n1`?
CYP2C19 act: 0.6; MRP-1 activ: -1; CYP2C9 activ: 1.5; CYP2C9 inh: -55; CYP2C19 inhib: 40

Results for COCCn1nnnc1C(c1cccs1)N1CCN(c2cc(C)ccc2C)CC1 (stereo not given) ?
CYP2C19 act: 0.6; MRP-1 activ: 1; MRP reversal: 4; CYP2C9 activ: 0.4; CYP2C9 inh: 62*; CYP2C19 inhib: 38

How did O=C(c1cc(C(=O)c2ccco2)cc(C(=O)c2ccco2)c1)c1ccco1 do in these assays?
MRP-1 activ: -4

What do the screens show for `COc1cc(NS(=O)(=O)c2ccc(NC(=O)CSC3=NCCS3)cc2)nc(OC)n1`?
CYP2C19 act: 0.9; MRP-1 activ: -1; MRP reversal: -2; CYP2C9 activ: 0.7; CYP2C9 inh: 32; CYP2C19 inhib: 6

Results for OCCNCc1cc(Br)ccc1OCc1ccc(Cl)cc1Cl ?
MRP-1 activ: -7

How did CCOC(=O)c1sc(N)c(C#N)c1CSc1nnc(C2CCCCC2)n1N do in these assays?
CYP2C19 act: 0.6; MRP-1 activ: 0; MRP reversal: 1; CYP2C9 activ: 0.2; CYP2C9 inh: 78*; CYP2C19 inhib: 44

Results for CC(C)NC(=O)CSCc1c(Cl)cccc1Cl ?
CYP2C19 act: 0.6; MRP-1 activ: 2; CYP2C9 activ: 0.8; CYP2C9 inh: 21; CYP2C19 inhib: 42

Screening data as filed in PubChem BioAssay.
